# Source: PubChem BioAssay
# Activity calls are given as the source filed them.
# Assay: plasmodial surface anion channel blockers, osmotic lysis – cell-based, P. falciparum Indochina, OD700, 2 h, primary screen (AID 1155);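 also: lysis reports solute entry through the parasite surface anion channel PSAC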
# Settings: P. falciparum Indochina infected erythrocytes, higher = more signal, called active from +8 up or from −8 down
row,Compound,z-score
1,CC(C)c1ccc(NN2C(C(O)c3ccc4c(c3)OCO4)C=CC3C(=O)N(c4ccccc4)C(=O)C32)cc1 (stereo unspecified),1 (inactive)
2,C[C@@H]1CCC2C(=O)N(Cc3ccccc3)C[C@@H](O)CN2[C@H]1c1ccc(Br)cc1 (stereo partly specified),-0.875 (inactive)
3,O=C1[C@H]2[C@H]3[C@H](O)[C@H](O)CC(=NO[C@@H]4O[C@H](CO)[C@@H](O)[C@H](O)[C@H]4O)[C@H]3CC[C@H]2C(=O)N1Cc1ccc2c(c1)OCO2,2.09 (inactive)
4,CC[C@@H](c1ccccc1)n1c(=O)n2n(c1=O)[C@H]1[C@H](O)[C@@H]3O[C@@H]3C(=NOCC=C(C)CCC=C(C)C)[C@H]1CC2,0.719 (inactive)
5,CC(C)(C)N1C(=O)[C@H]2[C@H]3[C@H](O)[C@H](O)CC(=NO[C@@H]4O[C@H](CO)[C@@H](O)[C@H](O)[C@H]4O)[C@@H]3CC[C@H]2C1=O,0.0656 (inactive)
6,CC(C)(C)N1C(=O)[C@H]2[C@H]3[C@H](O)[C@H](O)CC(=NOCc4ccccc4)[C@@H]3CC[C@H]2C1=O,-1.53 (inactive)
7,COCCOC(=O)N1C(=O)[C@@]2(c3cc(C#CCNC(N)=O)ccc31)[C@H](c1ccccc1OCCO)N1[C@H](c3ccccc3)[C@H](c3ccccc3)OC(=O)[C@H]1[C@@H]2C(=O)N1CCN(c2ncccn2)CC1,-0.313 (inactive)
8,COc1ccc(O[C@H]2C=C[C@@H](c3ccccc3)O[C@@H]2COC(=O)N2CCCCC2)cc1,-0.213 (inactive)
9,CCc1cccc(NC(=O)O[C@H]2[C@H](OC(=O)Nc3ccc4c(c3)OCO4)[C@@H](OC(=O)Nc3ccc4c(c3)OCO4)[C@@H](OC)O[C@@H]2CO)c1,1.22 (inactive)
10,CCN1C(=O)[C@H]2[C@H]3[C@H](O)[C@H](O)CC(=NOCC=C(C)CCC=C(C)C)[C@H]3CC[C@H]2C1=O,-0.506 (inactive)
11,CC(C)C[C@@H]1NC(=O)[C@H]2C[C@@H](C(=O)O)[C@@H](c3ccc(O)cc3)N2C1=O,1.66 (inactive)
12,CN(C)C(=O)[C@@]1(Cc2ccccc2)N=C(c2ccc(OCCCO)cc2)O[C@H]1c1ccccc1CN=[N+]=[N-],1.15 (inactive)
13,CO[C@@H]1COC(=O)CC=C[C@@H](C)[C@@H]2C=C[C@H](O)[C@@H](COC(=O)CCC[C@H]1C)O2,-1.66 (inactive)
14,CC(C)CON=C1C[C@@H](O)[C@@H](O)[C@@H]2[C@@H]3C(=O)N(Cc4ccccc4)C(=O)[C@@H]3CC[C@@H]12,0.227 (inactive)
15,COC(=O)c1c(CC[C@@H](CO)NC(=O)N[C@H](Cc2ccccc2)Cn2cc(-c3ccccc3N)nn2)oc(C(C)=O)c1C(=O)OC,15.5 (active)
16,CO[C@@H]1COC(=O)CCC[C@@H](C)[C@H](OC)COC(=O)CCC[C@H]1C,0.637 (inactive)
17,CCOC(=O)CCN1C(=O)[C@H]2[C@H]3[C@H](O)[C@H](O)CC(=NOC[C@@H](O)COCc4ccco4)[C@@H]3CC[C@H]2C1=O,0.63 (inactive)
18,C=COC[C@H]1CN2[C@@H](CC[C@@H](C)[C@@H]2c2ccc(Br)cc2)C(=O)O1,-2.06 (inactive)

row,Compound,z-score
1,O=C1C[C@@H](O)[C@@H](O)[C@@H]2[C@@H]3C(=O)N(c4cccc(Oc5ccccc5)c4)C(=O)[C@@H]3CC[C@@H]12,-0.329 (inactive)
2,COc1ccc([Si](C)(C)[C@@H]2[C@@H](CCO)O[C@]3(C(=O)N(Cc4ccc(NC(C)=O)cc4)c4ccccc43)[C@H]2C)cc1,7.13 (inactive)
3,O=C1[C@H]2[C@H]3[C@H](O)[C@H](O)CC(=NO[C@@H]4O[C@H](CO)[C@@H](O)[C@H](O)[C@H]4O)[C@H]3CC[C@H]2C(=O)N1C1CCCCC1,-0.0811 (inactive)
4,COc1ccc(-c2ccc3c(n2)CCCN3CC(O)CN2CCCc3nc(C)c(C)cc32)cc1 (stereo unspecified),0.894 (inactive)
5,O=C1CCCC2OC12C(O)CCc1ccccc1 (stereo unspecified),-0.521 (inactive)
6,C[C@@H](c1ccccc1)N1C(=O)[C@H]2[C@H]3[C@H](O)[C@H](O)CC(=NNC(=O)OCc4ccccc4)[C@H]3CC[C@H]2C1=O,1.03 (inactive)
7,COc1ccc(O[C@H]2C=C[C@@H](c3ccccc3)O[C@@H]2COC(=O)CCC(C)=NOCC[C@@H]2C=C[C@H](OC(C)=O)[C@@H](COC(C)=O)O2)cc1,1.2 (inactive)
8,COC(=O)C1=C(C)N(Cc2ccccc2)[C@]23O[C@](C(=O)OC)(C(=O)N2[C@@H]1c1ccccc1)[C@H]1CCOC(=O)[C@H]13,-0.0468 (inactive)
9,Cn1c(=O)n2n(c1=O)[C@H]1[C@H](O)[C@@H]3O[C@@H]3C(=NOC[C@@H](O)COCc3ccco3)[C@H]1CC2,-0.507 (inactive)
10,C[C@@H]1CC[C@H]2C(=O)O[C@H](COc3ccc(C(C)(C)C)cc3)CN2[C@H]1c1ccc(Br)cc1,0.538 (inactive)
11,C=CC[C@]1(C(=O)NCc2ccccc2)N=C(c2ccc(OCCCO)cc2)O[C@H]1c1ccccc1,1.83 (inactive)
12,COCCNC(=O)OCC1CCCC2(CC(OC(=O)NCCc3ccc(F)cc3)CC(CCC(=O)N[C@@H](C)C(=O)OC)O2)O1 (stereo partly specified),-0.61 (inactive)
13,CCOC(=O)CCN1C(=O)[C@H]2[C@H]3[C@H](O)[C@H](O)CC(=NOCc4ccccc4)[C@@H]3CC[C@H]2C1=O,0.885 (inactive)
14,CCCNC(=O)OC[C@H]1O[C@H](CCON=CC[C@@H]2C=C[C@H](OC(C)=O)[C@@H](COC(C)=O)O2)C=C[C@@H]1Oc1ccc(OC)cc1,0.405 (inactive)
15,O=C1[C@H]2[C@H]3[C@H](O)[C@H](O)CC(=NOC[C@@H](O)COCc4ccco4)[C@H]3CC[C@H]2C(=O)N1Cc1ccc2c(c1)OCO2,1.02 (inactive)
16,COC(=O)CC=C[C@@H](C)[C@@H](C=NO[C@@H](C)c1cc(-c2c(C)cc(C)cc2C)no1)OC,-0.032 (inactive)
17,C=C(/C(=C/C[C@@H](OC(=O)c1ccncc1)c1ccc(OCCO)cc1)c1cnc2ccccc2c1)C(C)C,4.25 (inactive)
18,CC(=O)OC[C@H]1O[C@H](CC=NOC[C@@H](C)[C@H](OCc2ccccc2)C(C)C)C=C[C@@H]1OC(C)=O,0.766 (inactive)
